Source: PubChem (several laboratories)
BoNT-A LC inh2 – blocks Botulinum neurotoxin A light chain protease; multiplex microsphere protease substrate cleavage, flow cytometry; inhibition, % at 10 µM; 360,000 tested, 0.17% active; AID 588499; also: plate controls were buffer without enzyme for full effect and enzyme alone for no effect
BoNT-F LC inh – inhibitors of Botulinum neurotoxin F light chain protease; Multiplex microsphere protease cleavage assay, flow cytometry; inhibition, % at 10 µM; 360,000 tested, 0.22% active; in the data active = inhibition above about 35%, passing the limit was not always enough; inconclusive = no clear call, values can overlap the other calls; also: plate controls were buffer without enzyme for full effect and enzyme alone for no effect
Anthrax LF prot – blocks Bacillus anthracis lethal factor protease. multiplex microsphere protease cleavage assay, LF. inhibition, % at 10 µM. 360,000 tested, 0.12% active. AID 588501; also: plate controls were buffer without enzyme for full effect and enzyme alone for no effect
Target sequence (P15917 whole entry, looked up): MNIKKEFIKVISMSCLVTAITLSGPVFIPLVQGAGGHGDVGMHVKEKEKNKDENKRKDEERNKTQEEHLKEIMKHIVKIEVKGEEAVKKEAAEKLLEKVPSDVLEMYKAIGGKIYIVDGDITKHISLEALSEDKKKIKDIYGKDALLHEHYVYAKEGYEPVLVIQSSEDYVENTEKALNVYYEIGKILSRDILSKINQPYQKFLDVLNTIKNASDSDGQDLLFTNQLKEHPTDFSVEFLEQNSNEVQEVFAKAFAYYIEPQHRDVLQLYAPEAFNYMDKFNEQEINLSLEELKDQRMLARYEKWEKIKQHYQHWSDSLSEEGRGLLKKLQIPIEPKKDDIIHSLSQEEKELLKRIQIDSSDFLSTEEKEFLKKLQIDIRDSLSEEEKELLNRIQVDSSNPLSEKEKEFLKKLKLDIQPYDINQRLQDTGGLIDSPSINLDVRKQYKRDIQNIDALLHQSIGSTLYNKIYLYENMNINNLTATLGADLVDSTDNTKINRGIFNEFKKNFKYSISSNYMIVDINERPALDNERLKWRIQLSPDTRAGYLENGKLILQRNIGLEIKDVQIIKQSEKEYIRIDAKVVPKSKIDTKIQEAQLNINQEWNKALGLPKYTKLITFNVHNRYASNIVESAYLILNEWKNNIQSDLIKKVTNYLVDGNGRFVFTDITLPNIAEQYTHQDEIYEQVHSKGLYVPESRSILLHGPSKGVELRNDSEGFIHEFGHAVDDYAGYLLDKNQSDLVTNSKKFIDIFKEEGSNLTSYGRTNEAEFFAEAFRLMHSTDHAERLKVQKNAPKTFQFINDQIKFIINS
Autofluor counter – flagged as autofluorescent in microsphere protease counterscreen; compound autofluorescence counterscreen, microsphere flow cytometry; active compounds read high; fluorescence intensity (test concentration not listed); 360,000 tested, 3.1% active; AID 624483; in the data active = fluorescence intensity above about 16000; inconclusive = no clear call, values can overlap the other calls
GDH-TPI inh – GDH-TPI coupled enzyme inhibition counter-screen | GDH-TPI coupled enzyme counterscreen, NADH absorbance | inhibition, % at 4.8 µM | 360,000 tested, 1.2% active; in the data active = inhibition above about 30%;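 also: 0% = DMSO wells and 100% = wells lacking the enzyme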
FBA Mtb inh – inhibitors of M. tuberculosis fructose-bisphosphate aldolase | purified M. tuberculosis FBA, fluorescence read-out | inhibition, % at 1 µM | 360,000 tested, 2.3% active; in the data active = inhibition above about 27%;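 also: 0% = vehicle and 100% = reference inhibitor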
Starred values were filed as active, the others as inactive; u = inconclusive; x = no result shown; + = active, no number. An excerpt weighted towards active compounds, which were near 6.6% of everything screened. Rule as the data show it, unless noted: active = inhibition above about 30%; inconclusive = no clear call, values can overlap the other calls; inactive = below that.

SMILES	BoNT-A LC inh2	BoNT-F LC inh	Anthrax LF prot	Autofluor counter	GDH-TPI inh	FBA Mtb inh
O=C(O)CCCN1C(=O)C(=O)/C(=C(/O)c2ccc(Cl)cc2)C1c1ccccc1 (stereo not drawn)	0	-4	-3	5010	41*	4
CC(C)(C)c1cc(C(F)(F)F)c(C#N)c(=O)[nH]1	1	u	-4	3747	5	120*
COc1cc(C(C(=O)NC2CCCCC2)N(Cc2cccs2)C(=O)Cc2c[nH]c3ccccc23)cc(OC)c1OC (stereo not drawn)	-3	-4	-2	23578*	11	-1
Cc1cc(OCC(=O)NCc2cccnc2)c2c(C)c(Cc3ccccc3)c(=O)oc2c1	0	0	2	5288	0	12
COc1ccc(CCNS(=O)(=O)c2cccc(C)c2)cc1OC	-2	-4	-2	20544*	-10	0
O=[N+]([O-])c1ccc(Cl)cc1NCC1CCCO1 (stereo not drawn)	-1	2	18	3051	13	-6
COc1ccc2nc(NC(=O)CN(c3ccc(C)cc3)S(=O)(=O)c3c(C)nn(C)c3C)sc2c1	-4	-6	-4	20805*	-12	3
COc1ccc(C2/C(=C(/O)c3ccccc3)C(=O)C(=O)N2c2ccccn2)c(OC)c1 (stereo not drawn)	-1	-11	1	9892	31*	1
CCn1c(SCc2nc3ccccc3c(=O)[nH]2)nnc1-c1cccnc1	u	1	1	23337*	3	-1
Cc1cnc(C(=O)OCC(=O)NC23CC4CC(CC(C4)C2)C3)cn1	1	0	1	20090*	2	2
COc1ccc(/C=N/N(CCC(=O)NC(C)(C)C)C2=NS(=O)(=O)c3ccccc32)cc1	-1	-26	0	3878	47*	6
CN(C)c1ccc(C=NCC2(O)CCOC(C)(C)C2)cc1 (stereo not drawn)	-1	-12	-4	3830	48*	2
CCOC(=O)Cc1csc(NC(=O)CSc2nnc(-c3ccc(OC)cc3)n2C)n1	u	-4	0	20591*	2	4
O=c1ccc(-c2nc3cc(Cl)ccc3n2Cc2ccccc2)c[nH]1	0	4	-4	4540	-2	8
COc1ccc(/C=C/C(=O)NC(=S)NNC(=O)c2ccco2)cc1	-1	-7	-2	3187	41*	12
COc1ccc2c(CC(=O)NCC3CCC(C(=O)O)CC3)cc(=O)oc2c1 (stereo not drawn)	0	-3	-5	3574	25	133*
O=C1CC(c2ccccc2)CC(=O)N1c1ccc(C(F)(F)F)cc1	-1	-3	4	2801	-7	2
Nn1c(SCc2ccc(F)cc2)nnc1-c1ccncc1	8	55*	u	3272	-6	0
CC1Cc2cc(/C(O)=C3/C(=O)C(=O)N(CCN4CCOCC4)C3c3ccc(N(C)C)cc3)ccc2O1 (stereo not drawn)	0	6	1	5068	25	0
O=C(NCc1ccc(Cl)cc1)C1CCCN1C(=O)Nc1ccc(F)cc1 (stereo not drawn)	-6	u	6	3803	8	0
O=c1[nH]c(=S)[nH]c2c1C(c1ccc(Br)cc1)c1c([nH]c(=S)[nH]c1=O)O2	-2	7	-12	3543	10	3
CSc1ccc(C2Nc3cccc4cccc(c34)N2)cc1	0	-6	-12	3135	5	-1
O=C(Cc1ccc(Br)cc1)NCCc1ccc(F)cc1	4	u	-3	3964	-9	-1
COc1ccc(C(=O)Nc2sc3c(c2C(=O)NCc2ccco2)CCCC3)cc1OC	-1	-6	-5	3185	9	5
CCOC(=O)Cc1csc(NS(=O)(=O)c2ccc3c4c(cccc24)C(=O)N3CC)n1	0	-6	-1	u	9	-1
SMILES	BoNT-A LC inh2	BoNT-F LC inh	Anthrax LF prot	Autofluor counter	GDH-TPI inh	FBA Mtb inh
COc1ccc(C(CC(=O)c2ccc3c(c2)OCO3)C(=O)O)cc1OC (stereo not drawn)	0	-13	-4	2902	12	1
Cc1nn(C)cc1/C=N/O	9	12	-9	16844*	-5	0
O=C(O)c1ccc(CSc2nnc(COc3ccccc3)o2)cc1	2	7	1	4864	-2	2
O=C(O)/C(=C\c1ccc(Br)cc1)c1ccc(S(=O)(=O)N2CCCCC2)s1	-1	-2	0	2620	2	0
COc1ccc(/C=C/C(=O)OCC(=O)Nc2ccc(N3CCOCC3)cc2)cc1OC	0	-4	6	5451	18	4
CCOc1ccc(-n2c(Cc3cc(=O)[nH]c(=O)[nH]3)nnc2SCC)cc1	u	4	0	19071*	-7	4
CCOCCCNC(=O)c1ccc2c(c1)ncn2-c1cccc(C)c1	0	6	-4	3896	-4	1
CC1CN(C(=O)COC(=O)Cc2ccc(Cl)cc2)CC(C)O1 (stereo not drawn)	3	7	2	5109	1	2
O=C(NCCC1CCCCN1S(=O)(=O)c1ccc(F)cc1)C(=O)NCC1CCCO1 (stereo not drawn)	-2	u	0	5730	6	-2
CCOC(=O)c1sc(NC(=O)CSc2n[nH]c(-c3ccccc3)n2)c(C#N)c1C	-1	-1	-1	4434	33*	7
N=c1oc2cc(O)ccc2cc1C(=O)Nc1nc2ccccc2s1	0	-10	-2	2573	1	+
CCc1nnc(NC(=O)c2ccc3c(c2)C(=O)N(CC)C3=O)s1	-1	-1	-3	23383*	1	0
Cc1cc(C)nc(NC(=O)/C=C/c2cccs2)c1	0	-2	-2	4081	47*	-4
COc1ccc(CN2C(=O)c3ccccc3C2=O)cc1C(=O)O	-3	3	2	3763	3	2
COc1ccc(CN(C)CC(=O)Nc2cccc(S(=O)(=O)N3CCCC3)c2)cc1F	2	0	0	3560	9	3
Cc1c(CC(=O)N2C[C@H]3C[C@@H](C2)c2cccc(=O)n2C3)c(=O)oc2cc(O)c(Cl)cc12	0	-20	-9	4195	31*	x
COc1ccc(C(=O)NCCc2nnc3ccc(SCC(=O)Nc4ccccc4F)nn23)cc1	0	-1	-6	4407	0	3
Cc1ccc2[nH]c(=O)c(CN(CCCN3CCOCC3)C(=O)NC3CCCCC3)cc2c1	u	-2	-1	22874*	27	0
Cc1ccc(C(=O)NCCn2c(N)c(C#N)c3nc4ccccc4nc32)cc1	3	2	-1	10848	10	161*
COc1ccc(C2=Nn3c(nnc3-c3ccncc3)SC2)cc1	u	-3	u	u	18	-2
Cc1ccc(C)c(SCc2noc(C(=O)NCC3CCCO3)c2C(=O)O)c1 (stereo not drawn)	0	4	4	3848	5	1
COc1ccc2[nH]c3c(c2c1)CCN1C(=O)N([C@@H](C)C(=O)NCc2ccc(C)cc2)C(=O)[C@]31C	0	-4	-2	5758	4	1
Cc1cccc(C(=O)NNC(=O)c2ccccc2Br)c1	1	45*	6	3428	-8	3
CN(C)c1ccc(NC(=O)COC(=O)CCC(=O)c2ccc(F)cc2)cc1	-1	-6	-3	21300*	-7	0
Cc1ccc2nc(CSc3nnc(-c4ccco4)n3-c3ccccc3)cc(=O)n2c1	0	1	-1	22931*	8	0
